SENP7 block – SENP7 protease inhibition. Q9BQF6. recombinant SENP7, Z-RLRGG-aminoluciferin luminescence, 40 min. inhibition, % at 5 µM. actives 1.5% (n = 330,000);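 active = inhibition above about 50% at the single test dose, limit read from the data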;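 also: plate controls were DMSO with enzyme for no effect and no enzyme buffer wells for full effect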
HSP90 refold inh – inhibitors of HSP90 luciferase refolding in rabbit reticulocyte lysate. luciferase refolding luminescence, 3 h. actives 0.91% (n = 290,000). inhibition, % at 5.6 µM. AID 1789;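 active = inhibition above the screen-wide mean plus 3 SD, computed separately per campaign, cut at about 16% in these data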;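 also: 0% = DMSO wells and 100% = 60 µM geldanamycin wells; inhibitors lower the luminescence because luciferase stays unfolded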
SENP8 block-1 – blocks the human protease SENP8. purified SENP8, Z-RLRGG-aminoluciferin cleavage, luminescence. inhibition, % at 10 µM. AID 2540. actives 1.2% (n = 330,000). Q96LD8; in the data active = inhibition above about 50%
SENP8 block-2 – blocks human SENP8 cleavage of Nedd8 substrate; Q96LD8; actives 0.64% (n = 360,000); inhibition, % at 20 µM; recombinant SENP8, Nedd8 substrate fluorescence; in the data active = inhibition mostly above about 40%, no sharp cut-off; inactive = mostly below about 27%
SENP6 inh – SENP6 protease inhibition; inhibition, % at 10 µM; Recombinant SENP6 catalytic domain, aminoluciferin luminescence; Q9GZR1; AID 2599; actives 1.8% (n = 330,000);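 active = inhibition above about 50% at the single tested dose, limit read from the data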;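 also: plate controls were DMSO wells with enzyme for no effect and DMSO wells lacking enzyme for full effect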
Target sequence (Q9GZR1 628-1112 limits assumed): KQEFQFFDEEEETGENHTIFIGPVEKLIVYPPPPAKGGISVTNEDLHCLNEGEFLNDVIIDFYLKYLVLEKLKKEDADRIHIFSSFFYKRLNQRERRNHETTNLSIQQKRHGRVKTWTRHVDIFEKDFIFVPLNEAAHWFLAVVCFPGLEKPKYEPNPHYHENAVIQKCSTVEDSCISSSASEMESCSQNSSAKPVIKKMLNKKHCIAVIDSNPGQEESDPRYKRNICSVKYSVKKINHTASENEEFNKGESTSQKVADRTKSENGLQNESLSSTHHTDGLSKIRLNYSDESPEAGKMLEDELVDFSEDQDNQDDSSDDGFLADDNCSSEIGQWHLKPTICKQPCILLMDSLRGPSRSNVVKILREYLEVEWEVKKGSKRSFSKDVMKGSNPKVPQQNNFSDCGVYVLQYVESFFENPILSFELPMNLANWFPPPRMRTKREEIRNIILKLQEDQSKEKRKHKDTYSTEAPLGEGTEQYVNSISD
SENP8 conf – human SENP8 inhibition, confirmed | Recombinant SENP8, Z-RLRGG-aminoluciferin luminescence, 60 min | inhibition, % at 12.5 µM | AID 488912 | shares compounds with SENP7 block | actives 40% (n = 6,200);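 active = mean inhibition across replicates above about 50%, limit read from the data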
SENP6 confirm – human SENP6 inhibition, confirmed. shares compounds with SENP7 block. recombinant SENP6, Z-RLRGG-aminoluciferin luminescence. inhibition, % at 12.5 µM. actives 58% (n = 6,200)
SENP7 conf – human SENP7 inhibition, confirmed | shares compounds with SENP7 block | recombinant SENP7, Z-RLRGG-aminoluciferin luminescence, 40 min | inhibition, % at 12.5 µM | actives 69% (n = 6,200)
Casp3 SENP sel – inhibits human caspase-3 in SENP selectivity test; AID 488918; shares compounds with SENP7 block; actives 60% (n = 6,200); inhibition, % at 12.5 µM; purified caspase-3, Z-DEVD-aminoluciferin luminescence, 60 min;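 active = mean inhibition above about 50%, limit read from the data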;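 also: plate controls were enzyme with DMSO for no effect and wells without caspase-3 for full effect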
Luc interf – luminescence interference (SENP counter-screen) | AID 488919 | shares compounds with SENP7 block | inhibition, % at 12.5 µM | Pre-incubated SENP8/Z-RLRGG-aminoluciferin, luciferase luminescence interference | actives 39% (n = 6,200);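 active = mean inhibition above about 50% when retested at one dose, limit read from the data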;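 also: plate controls were DMSO wells with completed reaction for no effect and substrate without enzyme for full effect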
Starred values were filed as active, the others as inactive; / = not tested or not shown. Most compounds without a hit are left out; they make up all but 2.8% or so of the library.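 The calls were made as follows, unless noted: active = mean inhibition above about 50% in the one-dose retest (limit read from the data); inactive = the rest.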

SMILES	SENP7 block	HSP90 refold inh	SENP8 block-1	SENP8 block-2	SENP6 inh	SENP8 conf	SENP6 confirm	SENP7 conf	Casp3 SENP sel	Luc interf
Nc1c(N(CCC2=CCCCC2)C(=O)COc2ccc(F)cc2Cl)c(=O)[nH]c(=O)n1Cc1ccccc1	/	/	/	5	/	/	/	/	/	/
COc1ccc(C2Nc3ccccc3C(=O)N2Cc2ccco2)cc1COc1ccc(F)cc1 (stereo unspecified)	-4	1	4	-304	5	/	/	/	/	/
COc1ccc(-c2ccc3c(N)c(C(=O)c4cccc(OC)c4)sc3n2)cc1	14	-2	-3	-260	21	/	/	/	/	/
COc1ccc(-c2cc(C(=O)N/N=C(\C)c3cccnc3)c3ccccc3n2)cc1	-8	-4	6	-419	-18	/	/	/	/	/
CN(C(=O)COc1ccc2ccc(=O)oc2c1)C1CCS(=O)(=O)C1 (stereo unspecified)	92*	2	2	-291	12	6	7	10	7	0
O=c1c2ccccc2sn1-c1ccc(Cl)cc1	/	/	/	9	/	/	/	/	/	/
CNC(=O)c1ccsc1NC(=O)c1ccc2c(c1)CCCC2	54*	-7	38	-200	59*	60*	60*	82*	32	22
O=C(COc1ccccc1F)OCC(=O)N1CCc2ccccc21	1	/	2	-13	1	/	/	/	/	/
O=C(C1CC(c2ccccc2O)=NO1)N1CCCCC1 (stereo unspecified)	74*	1	-4	3	-17	-11	-7	-13	8	7
O=C(c1ccccc1Cl)N1CCC(N2CCC(C(=O)N3CCCC3)CC2)CC1	-23	1	-3	10	3	/	/	/	/	/
Nc1c(-c2ccc(Cl)cc2)nnn1-c1ccccc1	47	1	19	20	51*	35	30	65*	50*	2
CCN1CCN(C(=S)Nc2cccc(C(F)(F)F)c2)CC1	1	-1	-8	13	-6	/	/	/	/	/
COc1ccccc1Oc1ccc(S(=O)(=O)N2CCCCC2C)cc1 (stereo unspecified)	-6	-2	-15	4	-13	/	/	/	/	/
N#Cc1c(NC(=O)COC(=O)c2ccc(F)cc2)sc2c1CCC2	51*	-2	1	-4	-4	-5	-4	2	10	8
COc1ccc(N2CCN(C3CCCN(Cc4ccccc4OCCO)C3)CC2)cc1 (stereo unspecified)	15	1	-7	4	3	/	/	/	/	/
CCO/C=C1/C(=O)N(Cc2ccccc2)C(=O)c2ccccc21	81*	-1	90*	-408	94*	82*	97*	86*	98*	7
N#Cc1ccsc1NC(=O)COC(=O)c1ccc(Br)o1	0	/	2	-38	2	/	/	/	/	/
COc1cccc(-c2cc(C(F)(F)F)c(C#N)c(=O)[nH]2)c1	35	1	85*	-443	85*	-14	70*	85*	70*	77*
COc1ccc(/C=C(\C#N)C(=O)c2cccn2C)cc1	78*	-1	69*	18	79*	87*	87*	94*	72*	82*
Cc1cccc(C)c1OCc1cc(C(=O)N2CCN(c3ccc(F)cc3)CC2)no1	31	4	33	4	55*	49	47	81*	64*	59*
COc1ccc(-c2cn(Cc3ccc(C(=O)c4ccccc4)cc3)nn2)cc1	64*	-1	77*	/	79*	14	63*	17	64*	-4
COc1ccc(Cn2c(/C=C/c3ccccc3)nc3ccccc32)cc1	88*	-2	81*	-300	89*	90*	91*	99*	71*	34
Oc1cccc(/C=N/Nc2ccc(Cl)nn2)c1	-8	-5	-20	-2	-14	/	/	/	/	/
C=CCNC(=O)C1CCN(c2ccc(S(=O)(=O)N3CCOCC3)cc2Cl)CC1	-2	0	-10	22	-6	/	/	/	/	/
Cc1ccc(-c2n[nH]c(=S)n2/N=C/c2c(C)[nH]n(-c3ccccc3)c2=O)cc1	-1	2	-8	-8	-12	/	/	/	/	/
SMILES	SENP7 block	HSP90 refold inh	SENP8 block-1	SENP8 block-2	SENP6 inh	SENP8 conf	SENP6 confirm	SENP7 conf	Casp3 SENP sel	Luc interf
Cc1ccc2c(c1)sc1nc(=O)n(-c3ccc(Cl)c(Cl)c3)c(=O)n12	-3	0	9	3	7	/	/	/	/	/
CCN1CCc2c(sc(N)c2C#N)C1	7	-2	5	-427	1	/	/	/	/	/
CCCc1[nH]n(-c2nc3ccccc3s2)c(=O)c1C=NCC1CCCO1 (stereo unspecified)	4	5	8	11	9	/	/	/	/	/
CC(=O)Nc1ccc(SC[C@H](C)CN2CC[C@H](O)CCC2=O)cc1	7	/	-6	14	-8	/	/	/	/	/
Cc1ccc(CSc2ccc(-c3cccs3)nn2)cc1	69*	-10	8	16	25	12	12	6	13	6
Cc1ccc(/C=N/Nc2ccc(C(=O)O)cc2)s1	-7	79*	97*	-167	95*	52*	101*	104*	99*	100*
O=C(O)c1cc(/C=N\O)ccc1OCc1ccccc1	-4	-2	-3	26	-1	/	/	/	/	/
CCC(=O)Nc1c(C(=O)N2CCN(c3ccccn3)CC2)cnn1-c1ccc(C)cc1	1	-6	0	-16	-18	/	/	/	/	/
Cc1cc(NC(=O)c2ccco2)ccc1NC(=O)c1ccco1	23	-2	7	0	26	/	/	/	/	/
O=C(/C=C/c1ccc(O)cc1)c1ccc(NC2=C(N3CCCCC3)C(=O)c3ccccc3C2=O)cc1	48	1	67*	25	76*	64*	85*	77*	95*	84*
Fc1cccc(F)c1CSc1nc2ccccc2[nH]1	74*	2	52*	9	77*	62*	62*	89*	71*	74*
COC(=O)c1cc(NS(=O)(=O)c2ccc(N3CCCCCC3)c([N+](=O)[O-])c2)cc(C(=O)OC)c1	-3	2	-3	8	-10	/	/	/	/	/
O=C(NN/C(=N/S(=O)(=O)c1ccc(Cl)cc1)c1ccccc1)c1ccc(O)cc1	97*	3	95*	-60	96*	73*	63*	89*	87*	88*
COc1cccc(C(=O)COC(=O)c2cccs2)c1	86*	3	77*	8	84*	1	81*	97*	84*	82*
Cc1cccc(CSc2cn(CC(=O)N3CCOCC3)c3ccccc23)c1	74*	-2	72*	19	65*	87*	87*	96*	70*	59*
O=C(O)C1C2C=CC(C2)C1C(=O)NCCCc1ccccc1 (stereo unspecified)	5	3	-2	11	6	/	/	/	/	/
COc1ccc(C(=O)O)cc1NCc1ccc(C)s1	7	2	-7	-96	-25	/	/	/	/	/
COc1ccc2oc(-c3ccccc3)cc(=O)c2c1	/	/	/	7	/	/	/	/	/	/

Bioassay records deposited in PubChem BioAssay by several laboratories.
